NPR1 antag = antagonists of human natriuretic peptide receptor Npr1; P16066; HEK293 hNpr1 GloSensor cGMP, ANP-stimulated luminescence; Potency, µM (doses to about 46.3 µM), inactives show at the top dose activity change, negative = inhibition, actives largely listed as inhibitors; actives 1.6% (n = 76,000); AID 1347048; also: % is scaled to controls: 0 for no effect and ±100 for the full control effect; nearly all actives have a fitted effect of over 60% in size
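Compound pre-incubated 30 min at room temperature on GloSensor-loaded HEK293 cells stably carrying hNpr1 and the pGS-40F cGMP biosensor. Stimulation uses hNppA at 0.1 nM final; luminescence is taken at baseline and 20 min post-agonist.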
GPT2 inhibitor = inhibitors of human GPT2 alanine aminotransferase; Recombinant GPT2, coupled pyruvate oxidase/HRP Amplex Red fluorescence; Potency, µM (doses to about 57.7 µM), for the others: at the highest dose activity change, negative = inhibition, usual class: inhibitors; actives 0.25% (n = 100,000); active = well fitted inhibition curve with a large enough effect; inconclusive = small, poorly fitted or top-dose-only effect; also: % is scaled to controls: 0 for no effect and ±100 for the full control effect; nearly all actives have a fitted effect of over 60% in size
Target sequence (Q8TD30 whole entry, looked up): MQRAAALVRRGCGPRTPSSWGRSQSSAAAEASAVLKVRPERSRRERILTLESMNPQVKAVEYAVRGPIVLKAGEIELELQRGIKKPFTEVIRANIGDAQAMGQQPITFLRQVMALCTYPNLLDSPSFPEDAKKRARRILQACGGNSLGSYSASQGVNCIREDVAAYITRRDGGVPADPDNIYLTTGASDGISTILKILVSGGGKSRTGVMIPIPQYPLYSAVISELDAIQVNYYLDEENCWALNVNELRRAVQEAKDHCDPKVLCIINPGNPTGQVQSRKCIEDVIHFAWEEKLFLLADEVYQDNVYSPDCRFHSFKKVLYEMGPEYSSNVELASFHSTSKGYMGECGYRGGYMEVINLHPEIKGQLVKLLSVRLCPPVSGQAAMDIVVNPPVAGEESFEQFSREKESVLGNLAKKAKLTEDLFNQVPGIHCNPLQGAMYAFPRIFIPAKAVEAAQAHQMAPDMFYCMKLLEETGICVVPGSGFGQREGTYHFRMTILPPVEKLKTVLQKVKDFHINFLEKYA
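Fluorescence of coupled pyruvate oxidase/HRP/Amplex Red system (50uM Amplex, 30 min, dark) reports pyruvate formed by GPT2. Enzyme reaction: 10ng/uL GPT2, 2mM L-alanine, 250uM a-KG, 30 min room temperature, pH 7.5; 50uM AOA control.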
NPR1 antag cnf = hNpr1 antagonism, confirmation assay; shares compounds with NPR1 antag; AID 1347044; actives 76% (n = 1,400); HEK293 hNpr1 cGMP GloSensor luminescence, ANP-stimulated; Potency, µM (highest dose often 57.6 µM), inactives show top-dose activity change, negative = inhibition, actives largely listed as inhibitors; also: nearly all actives have a fitted effect of over 70% in size
Npr2 selectivity = hNpr2 antagonism, selectivity versus Npr1. shares compounds with NPR1 antag. HEK293 hNpr2 GloSensor cGMP luminescence, CNP-stimulated. Potency, µM (highest dose often 57.6 µM), for the others: at the highest dose activity change, negative = inhibition, actives largely listed as inhibitors. actives 67% (n = 1,400); also: nearly all actives have a fitted effect of over 70% in size
FLuc counter = inhibits firefly luciferase, false Npr1 antagonist flag. shares compounds with NPR1 antag. purified FLuc enzyme, luminescence, Km substrate. Potency, µM (top dose mostly 57.6 µM), inactives show at the highest dose activity change, negative = inhibition, most hits filed as inhibitors. actives 0.7% (n = 1,400). AID 1347047; active = well fitted inhibition curve with a large enough effect; inconclusive = small, poorly fitted or top-dose-only effect; also: 0% is about no effect
GloSensor cGMP = counter-screen for Npr1 antagonists: GloSensor control cell line; shares compounds with NPR1 antag; HEK293 GloSensor cGMP, SNP-stimulated, luminescence; actives 69% (n = 1,400); Potency, µM (top dose mostly 57.6 µM), for the others: at the highest dose activity change, negative = inhibition, usual class: inhibitors; also: % is scaled to controls: 0 for no effect and ±100 for the full control effect; nearly all actives have a fitted effect of over 70% in size
* marks the source's active call; other numbers are inactive results; [ ] = another dose, or the depositor's remark. This is one part of a sample in which hits are shown more often than they occur. Unless noted, calls follow the shape of the full dose curve. Potency is read from the fitted curve at half-maximal effect.

For Cc1cnc(C(=O)N2CC(Oc3ccc(-c4nc(-c5ccccc5)no4)cc3)C2)cn1 the results were NPR1 antag -13% and GPT2 inhibitor inactive.
Screening Cc1ccc(C(=O)N2CCC(Cc3nc(-c4ccccc4)no3)CC2)s1 returned NPR1 antag 6.3µM*, GPT2 inhibitor 3%, NPR1 antag cnf 7.7µM*, Npr2 selectivity 9.7µM*, FLuc counter 1% and GloSensor cGMP 8.6µM*.
Screening CC(C)c1nc2c(c(-c3ccc(O)cc3)n1)CN(Cc1cccc3ccccc13)CC2 returned NPR1 antag -19% and GPT2 inhibitor 4%.
For CN(Cc1cccnc1)c1ccc2ncc(Nc3ccc(C(F)(F)F)cc3)n2n1 the results were NPR1 antag 25µM*, GPT2 inhibitor -9%[88.5 µM], NPR1 antag cnf 22µM*, Npr2 selectivity 31µM*, FLuc counter 2%[86.2 µM] and GloSensor cGMP 22µM*.
O=C(CN1C(=O)NC(c2ccc(Cl)cc2)C2=C1COC2=O)Nc1cccc(C(F)(F)F)c1 (stereo not drawn) was read as NPR1 antag inconclusive, GPT2 inhibitor inactive, NPR1 antag cnf inconclusive, Npr2 selectivity inconclusive, FLuc counter -19% and GloSensor cGMP inconclusive.
Screening COc1ccccc1CNC(=O)C1CCN(c2cc(C(F)(F)F)ncn2)CC1 returned NPR1 antag -10% and GPT2 inhibitor 1%.
For O=C(c1ccc(C(F)(F)F)cc1)N1CCn2c(nn(-c3ccc(Cl)cc3)c2=O)C1 the results were GPT2 inhibitor -8%.
`COc1ccc(CNC(=O)c2ccc(Cn3ccn4nc5c(c4c3=O)CCCC5)cc2)cc1` gave NPR1 antag 11µM*, GPT2 inhibitor inactive, NPR1 antag cnf 27µM*, Npr2 selectivity 27µM*, FLuc counter 1% and GloSensor cGMP 27µM*.
`O[C@@H]1CCN(Cc2nc(C3(O)CCN(C4CCCC4)CC3)cs2)C1` gave NPR1 antag 3%[70.6 µM] and GPT2 inhibitor 3%[88.5 µM].
`CCN1C(=O)Cc2ccccc2C1C(=O)NCc1ccc(OC)cc1` (stereo not drawn) gave NPR1 antag 2% and GPT2 inhibitor inactive.
`COc1cccc(OC)c1C(=O)N1C(C(=O)NCC(C)C)COC12CCCC(C)C2` (stereo not drawn) gave NPR1 antag 3% and GPT2 inhibitor inactive.
For COc1ccc(S(=O)(=O)Nc2ccc3n(c2=O)C[C@H]2C[C@@H]3CN(C(=O)c3ccccn3)C2)cc1 the results were NPR1 antag 3% and GPT2 inhibitor inactive.
`CC(=O)N1CCCn2nc(C)c(-c3ccccc3OCc3ccccc3)c21` gave NPR1 antag -1%[70.6 µM] and GPT2 inhibitor -4%[88.5 µM].
For Cn1cc(CC(=O)N2CCCc3ncc(C(=O)Nc4cccc(Cl)c4)cc32)c2ccccc21 the results were NPR1 antag -24%, GPT2 inhibitor 2%, NPR1 antag cnf -30%, Npr2 selectivity -28%, FLuc counter -1% and GloSensor cGMP -23%.
COc1ccc(OC)c(CNC(=O)c2ccc(-c3ccc(N4CCSCC4)nc3)cc2)c1 was read as NPR1 antag 7.1µM*, GPT2 inhibitor -15%, NPR1 antag cnf 6.9µM*, Npr2 selectivity 6.9µM*, FLuc counter -21% and GloSensor cGMP 6.1µM*.
CC(=O)NCc1nnc2n1C(C(=O)NCc1ccccn1)CC2 (stereo not drawn) was read as GPT2 inhibitor 2%[88.5 µM].
`COc1ccccc1CC(=O)N1CCCc2ncc(C(=O)Nc3cccc(F)c3)cc21` gave NPR1 antag 32µM*, GPT2 inhibitor inactive, NPR1 antag cnf 35µM*, Npr2 selectivity 35µM*, FLuc counter -15%[86.2 µM] and GloSensor cGMP 35µM*.
`Cc1ccc(C2=NC3(CCN(C(=O)Cc4ccc(Cl)cc4)CC3)ON2)cc1` gave NPR1 antag -3% and GPT2 inhibitor inactive.
`CCn1ccc(C(=O)N2CCCCCCNC(=O)CC2)n1` gave NPR1 antag 1% and GPT2 inhibitor inactive.
For COc1ccc(-c2noc(CC3CCN(C(=O)Cc4ccccc4OC)CC3)n2)cc1 the results were NPR1 antag inconclusive, GPT2 inhibitor -14%, NPR1 antag cnf 22µM*, Npr2 selectivity 19µM*, FLuc counter 3% and GloSensor cGMP 22µM*.
For O=C(Nc1ccccc1)N1CCn2c(nn(-c3ccc(C(F)(F)F)cc3)c2=O)C1 the results were NPR1 antag inconclusive, GPT2 inhibitor -14%, NPR1 antag cnf inconclusive, Npr2 selectivity inconclusive, FLuc counter -2%[86.2 µM] and GloSensor cGMP inconclusive.
Screening O=C1c2cnc(-c3cccnc3)nc2OCCN1Cc1ccccc1 returned NPR1 antag -6%[70.6 µM] and GPT2 inhibitor inactive.
Screening OCC1CN(c2ccncn2)CC12CCN(Cc1ccc(F)c(F)c1)CC2 (stereo not drawn) returned NPR1 antag -14% and GPT2 inhibitor inactive.
Screening O=[S+]1([O-])NC2(CCN(Cc3ccc(OC(F)(F)F)cc3)C2)CNc2ccccc21 (stereo not drawn) returned NPR1 antag inconclusive, GPT2 inhibitor inactive, NPR1 antag cnf 9.7µM*, Npr2 selectivity 12µM*, FLuc counter 0% and GloSensor cGMP 11µM*.
`CNC(=O)c1cccc(-c2cnc3[nH]cc(CC(=O)N(C)c4ccccc4)c3c2)c1` gave NPR1 antag 28µM*, GPT2 inhibitor 2%[88.5 µM], NPR1 antag cnf 35µM*, Npr2 selectivity 35µM*, FLuc counter -23%[86.2 µM] and GloSensor cGMP 40µM*.
Screening O=C(c1ccc2[nH]ccc2c1)N1CCCN(c2cc(-c3ccc(Br)cc3)[nH]n2)CC1 returned NPR1 antag 4.5µM*, GPT2 inhibitor inconclusive, NPR1 antag cnf 24µM*, Npr2 selectivity 24µM*, FLuc counter -13% and GloSensor cGMP 19µM*.
CN(C)c1cccc(-c2cnc3[nH]cc(CC(=O)N4CCOCC4)c3c2)c1 was read as NPR1 antag 32µM*, GPT2 inhibitor inactive, NPR1 antag cnf 22µM*, Npr2 selectivity 28µM*, FLuc counter inconclusive and GloSensor cGMP 25µM*.
COc1cccc(S(=O)(=O)N2CCC3(CC2)CC(N(C)Cc2ccccc2)CCO3)c1 (stereo not drawn) was read as NPR1 antag inconclusive, GPT2 inhibitor inactive, NPR1 antag cnf inconclusive, Npr2 selectivity inconclusive, FLuc counter 3% and GloSensor cGMP inconclusive.
For CC(C)(C)CC(=O)Nc1ccc([C@@H](O)[C@H]2COCC(=O)N2CCCc2ccccc2)cc1 the results were NPR1 antag 3% and GPT2 inhibitor -21%.
For CC(C)C(=O)N1CCC2(CC1)CC(N(Cc1ccc(F)cc1)C1CC1)CCO2 (stereo not drawn) the results were NPR1 antag -24%, GPT2 inhibitor -12%, NPR1 antag cnf -19%, Npr2 selectivity -16%, FLuc counter 1% and GloSensor cGMP -3%.
`O=C1NC(=NC2CCCC2)C2(CCCN(Cc3ccsc3)C2)N1c1cccnc1` (stereo not drawn) gave GPT2 inhibitor inactive.
For O=C1COc2ccc(-c3ccccc3)nc2CN1Cc1ccccc1 the results were NPR1 antag -16%[70.6 µM] and GPT2 inhibitor inactive.
Screening CCOc1ccccc1C1NC(=O)N(CC(=O)Nc2cccc(C(F)(F)F)c2)C2=C1C(=O)OC2 (stereo not drawn) returned NPR1 antag inconclusive, GPT2 inhibitor inactive, NPR1 antag cnf inconclusive, Npr2 selectivity -27%, FLuc counter -9% and GloSensor cGMP inconclusive.
